Shn3 inh set2 = inhibitors of Schnurri-3 3'UTR reporter in osteoblasts; 0.52% of 360,000 active; inhibition, % at 12.5 µM; Clone20 osteoblast Shn3 3'UTR firefly luciferase, 24 h;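 active = mean inhibition of at least 75% with every replicate also reaching 75%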
HIF-2a block = HIF-2a inhibition; inhibition, % at 18.8 µM; 0.72% of 360,000 active; 786-0 RCC cells HIF-2a reporter, luciferase luminescence, overnight;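 active = inhibition of the luminescence signal of 40% or more relative to plate controls, in a single-dose primary screen at 18.75 µM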
KKLEB tox = reduces viability of KKLEB cystic fibrosis airway cells | KKLEB CF airway cells viability, ATPlite luminescence, overnight; active compounds read low; cells stimulated with P. aeruginosa culture filtrate | activity change (cytotoxicity), % at 5 µM | 0.36% of 360,000 active | AID 602141;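 active = corrected activity change at or below -50% at 5 µM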
CF NFkB block = cystic fibrosis NF-kB activation inhibition. KKLEB NF-kB-GFP reporter, PAF-induced, GFP fluorescence overnight. inhibition, % at 5 µM. 0.86% of 360,000 active;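 active = at least 50% inhibition at 5 µM, scaled per plate between neutral and stimulator controls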;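 also: PAF is a Pseudomonas aeruginosa culture filtrate used as stimulus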
Peg3 prom inh = inhibitors of Peg3 promoter; HeLa PEG-Prom luciferase reporter, luminescence, overnight; inhibition, % at 20 µM; 1.7% of 360,000 active; AID 588405;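 active = inhibition of at least 50% at 20 µM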
MITF TRPM1 inh = inhibitors of MITF-driven TRPM1 promoter in melanoma cells; SK-MEL-5 TRPM1 promoter luciferase, 24 h; inhibition, % at 12.5 µM; 0.83% of 330,000 active; AID 488899;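 active = mean inhibition across replicates of 60% or more, whatever share of single replicates reaches that level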
Mdm2 MdmX conf = confirmation of inhibitors of human Mdm2/MdmX interaction, set 2 | shares compounds with HIF-2a block | inhibition, % at 8 µM | 99% of 740 active | SaOS-2 split-luciferase Mdm2/MdmX complementation, luminescence;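 active = mean inhibition of the luminescence signal across two replicates at or above 26 percent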
Target sequence (O15151 whole entry, looked up): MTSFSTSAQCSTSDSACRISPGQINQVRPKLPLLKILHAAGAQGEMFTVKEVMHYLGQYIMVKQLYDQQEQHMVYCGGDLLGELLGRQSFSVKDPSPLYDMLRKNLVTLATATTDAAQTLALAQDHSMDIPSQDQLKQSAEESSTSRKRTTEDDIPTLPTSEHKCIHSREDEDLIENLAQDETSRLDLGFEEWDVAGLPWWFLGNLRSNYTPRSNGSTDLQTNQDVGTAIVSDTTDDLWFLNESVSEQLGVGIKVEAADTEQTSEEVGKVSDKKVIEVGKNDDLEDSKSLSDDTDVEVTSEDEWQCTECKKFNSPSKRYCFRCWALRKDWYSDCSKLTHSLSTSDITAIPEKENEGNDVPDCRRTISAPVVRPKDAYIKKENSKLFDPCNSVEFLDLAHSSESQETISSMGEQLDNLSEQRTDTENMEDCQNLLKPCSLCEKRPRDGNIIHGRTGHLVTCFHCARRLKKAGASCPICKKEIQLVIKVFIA
Target sequence (Q00987 whole entry, looked up): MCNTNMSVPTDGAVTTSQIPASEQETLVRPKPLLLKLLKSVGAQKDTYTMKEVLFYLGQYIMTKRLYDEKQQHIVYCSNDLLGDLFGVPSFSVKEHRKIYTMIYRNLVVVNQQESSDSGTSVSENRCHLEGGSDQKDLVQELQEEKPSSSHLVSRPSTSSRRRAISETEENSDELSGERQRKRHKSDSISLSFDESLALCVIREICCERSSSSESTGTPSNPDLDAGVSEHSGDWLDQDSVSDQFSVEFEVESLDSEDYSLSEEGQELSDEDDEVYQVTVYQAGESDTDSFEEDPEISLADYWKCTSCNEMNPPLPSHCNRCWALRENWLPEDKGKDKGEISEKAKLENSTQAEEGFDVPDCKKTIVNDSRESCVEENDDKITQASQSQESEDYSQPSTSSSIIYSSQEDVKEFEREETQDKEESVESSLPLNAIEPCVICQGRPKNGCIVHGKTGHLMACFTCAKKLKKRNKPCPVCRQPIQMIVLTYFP
HIF-2a inh conf = HIF-2a inhibition, single concentration confirmation. 786-0 RCC cells, HIF-2a luciferase reporter luminescence, overnight. 56% of 1,800 active. inhibition, % at 18.8 µM. AID 651580. shares compounds with HIF-2a block;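 active = mean inhibition across four replicates of at least 40 percent at the single tested concentration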
HIF-1a counter = inhibits HIF-1a reporter, a counter-screen for HIF-2a inhibitors; shares compounds with HIF-2a block; MiaPaCa-2 HIF-1a luciferase reporter, desferoxamine, overnight; inhibition, % at 18.8 µM; 72% of 1,800 active; AID 651589;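 active = mean inhibition of the reporter signal across four replicates at the single tested dose of 50% or more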
Of the large screens only hits and unclear results are named; the others gave an inactive call (follow-up assays come after a bar, where shown). Compounds with a hit are over-represented: about 2.7% of the library has one in this group of screens.

Cc1ccc(-n2c(C)c([N+](=O)[O-])c3ccc(O)c(CN(C)C)c32)cc1	CF NFkB block 82 | Mdm2 MdmX conf 92
O=C1c2ccccc2C(=O)c2c1cccc2N1CCCC1	none
CC(C)(C)c1ccc(C(=O)NCCCN2CCN(CCCNC(=O)c3ccc(C(C)(C)C)cc3)CC2)cc1	HIF-2a block 73, KKLEB tox -71, Peg3 prom inh 109, MITF TRPM1 inh 90 | Mdm2 MdmX conf 102
Cc1cccc(NC(=O)/C=C/c2ccc([N+](=O)[O-])s2)c1	Shn3 inh set2 91.1, HIF-2a block 48.8, Peg3 prom inh 107.4, MITF TRPM1 inh 94.6 | HIF-2a inh conf inactive | HIF-1a counter 103.2
CC(C)(C)c1ccc(/C=C/C(=O)NCCCN2CCOCC2)cc1	HIF-2a block 48 | HIF-2a inh conf inactive | HIF-1a counter inactive
Cc1ccccc1S(=O)(=O)NC(=O)C1(C)CCN1C(=O)CCc1ccc(Cl)cc1Cl (stereo unspecified)	none (no result: MITF TRPM1 inh)
C=C1C[C@@H]2C[C@@H]2CN(S(=O)(=O)c2ccc(C)cc2)[C@@H]1COCc1ccccc1	none (no result: Shn3 inh set2, KKLEB tox, CF NFkB block, Peg3 prom inh, MITF TRPM1 inh)
CC(C)C(=O)N1CCN(c2ccc(NC(=O)c3ccc([N+](=O)[O-])o3)cc2)CC1	HIF-2a block 88.6, CF NFkB block 90.1, Peg3 prom inh 111.6, MITF TRPM1 inh 92.3 | HIF-2a inh conf 54.4 | HIF-1a counter 98.5
CC(=O)Nc1ccc(Br)c2ccccc12	none
CC(C)(C)C(=O)Cn1ncc(Cl)c(Cl)c1=O	HIF-2a block 94.9, Peg3 prom inh 103.9, MITF TRPM1 inh 91.3 | HIF-2a inh conf inactive | HIF-1a counter 105.7
C=C1C(=O)OC2C1CCC(C)=C1C(=O)C3OC3(C)C12 (stereo unspecified)	Shn3 inh set2 98, HIF-2a block 92, KKLEB tox -85, CF NFkB block 86, Peg3 prom inh 107, MITF TRPM1 inh 105 | HIF-2a inh conf 97 | HIF-1a counter 101
O=C(Nc1c(-c2ccc(Cl)cc2)[nH][nH]c1=O)c1ccc(Br)cc1	none (no result: MITF TRPM1 inh)
O=C(Nc1ccc(N2CCN(C(=O)c3ccccc3)CC2)cc1)c1ccc([N+](=O)[O-])o1	HIF-2a block 90.2, KKLEB tox -71.7, CF NFkB block 84.0, Peg3 prom inh 102.6, MITF TRPM1 inh 91.1 | HIF-2a inh conf 87.9 | HIF-1a counter 105.1
Cc1nn(C)c(Cl)c1CN1CCC(CO)(CCOc2ccccc2)CC1	none
CCn1c(Cl)c(C=O)s/c1=N\S(=O)(=O)c1ccccc1	Shn3 inh set2 99, HIF-2a block 95, KKLEB tox -85, CF NFkB block 88, Peg3 prom inh 105, MITF TRPM1 inh 98 | Mdm2 MdmX conf 103 | HIF-2a inh conf 99 | HIF-1a counter 105
O=C(NCc1ccccc1)c1cccc(COc2ccc3c(c2)CCC3)c1	none
O=c1c2ccccc2nc(/C=C/c2ccc([N+](=O)[O-])o2)n1CCCO	Shn3 inh set2 96.5, HIF-2a block 79.5, Peg3 prom inh 104.1, MITF TRPM1 inh 97.8 | HIF-2a inh conf 53.9 | HIF-1a counter 105.8
COC(=O)c1[nH]c2ccc(Br)cc2c1NC(=O)CN1CCN(C2CCCCC2)CC1	HIF-2a block 68, Peg3 prom inh 104, MITF TRPM1 inh 86 | Mdm2 MdmX conf 103 | HIF-2a inh conf inactive | HIF-1a counter 104
COc1ccc(Br)cc1C(=O)Nc1ccc(C(=O)NCC(C)C)cc1	none
O=C(O)c1ccccc1NS(=O)(=O)c1cccc(C(F)(F)F)c1	none
O=C(CCCN1C(=O)/C(=C/c2ccccc2)SC1=S)N1CCOCC1	none
O=C(Cn1ncc(Cl)c(Cl)c1=O)c1ccc(Cl)cc1	HIF-2a block 96.1, Peg3 prom inh 108.1, MITF TRPM1 inh 80.4 | HIF-2a inh conf inactive | HIF-1a counter 105.8
CC(=O)c1c(C(C)=O)c(C)n(Cc2ccccc2)c1C	none
COc1cccc(CNC(=O)[C@H](C)NC(=O)N2CC(=O)Nc3ccccc32)c1	none (no result: MITF TRPM1 inh)
O=C(CCCN1C(=O)/C(=C/c2cccs2)SC1=S)NNC(=O)c1ccncc1	none
CC1(C)CC(=O)C2=C(C1)OC1=C(C(=O)CC(C)(C)C1)C2c1ccccc1Cl	none (no result: MITF TRPM1 inh)
O=C(OCc1ccccc1)N1CCC2CC1c1ccc(N3CCNCC3)cc12 (stereo unspecified)	none (no result: MITF TRPM1 inh)
CC1(C(=O)Nc2cccc(C#N)c2)CCN1C(=O)C1(c2ccccc2)CC1 (stereo unspecified)	none (no result: MITF TRPM1 inh)
COc1ccc2c(c1OC)C(=O)OC2Nc1nc(-c2ccc([N+](=O)[O-])cc2)cs1 (stereo unspecified)	none
CCN(C(=O)COC(=O)/C(=C/c1ccccc1)n1nnnc1C)C1CCCCC1	HIF-2a block 42.4 | HIF-2a inh conf inactive | HIF-1a counter 62.6
O=C(O)/C=C/C(=O)c1ccc2c(c1)CCc1ccccc1-2	HIF-2a block 49.6, CF NFkB block 64.1, Peg3 prom inh 99.7 (no result: MITF TRPM1 inh) | HIF-2a inh conf 57.1 | HIF-1a counter 102.7
C[C@@H]1CN([C@@H](C)CO)C(=O)c2cc(NC(=O)c3ccccc3)ccc2O[C@@H](C)CCCCO[C@@H]1CN(C)Cc1ccc(C(F)(F)F)cc1	none (no result: MITF TRPM1 inh)
NC(CCc1ccccc1)c1csc(Nc2cnccn2)n1 (stereo unspecified)	none (no result: MITF TRPM1 inh)
CCOc1cc(/C=C\[N+](=O)[O-])ccc1OCC(=O)N1CCOCC1	HIF-2a block 83, Peg3 prom inh 78, MITF TRPM1 inh 94 | HIF-2a inh conf 88 | HIF-1a counter 85
COc1cccc(NC(=O)/C=C/c2ccccc2[N+](=O)[O-])c1	none
COc1ccc(CS(=O)(=O)/C(Cl)=C(/Cl)C(=O)Nc2ccc(OC)nc2)cc1	Shn3 inh set2 98, HIF-2a block 93, KKLEB tox -86, CF NFkB block 88, Peg3 prom inh 104, MITF TRPM1 inh 94 | Mdm2 MdmX conf 103
COCC(=O)N1CCC(Oc2ccc(C(=O)NC3Cc4ccccc4C3)cc2)CC1	HIF-2a block 44 | HIF-2a inh conf 43 | HIF-1a counter inactive
Cc1ccc(NC(=O)/C=C/c2ccc([N+](=O)[O-])s2)c(C)c1	Shn3 inh set2 94.4, HIF-2a block 78.7, Peg3 prom inh 89.2, MITF TRPM1 inh 109.2 | HIF-2a inh conf inactive | HIF-1a counter 99.7
COc1ccc(C(=O)c2sc(Nc3ccccc3)c(C(=O)Nc3ccc(OC)c(OC)c3)c2N)cc1	none

Screening results deposited in PubChem BioAssay by several laboratories.
